Each structure is given as a SMILES string. Records with an inconclusive call do not appear. Entries that show only a call come without a potency. The source made the active and inactive calls. Calls come from the whole dose curve; as a rule, active = well fitted inhibition curve with a large enough effect; inconclusive = small, poorly fitted or top-dose-only effect; inactive = flat fitted curve, though single readings scatter.

Chain of Calcium and integrin-binding protein 1 (Homo sapiens) (Q99828 whole entry, looked up): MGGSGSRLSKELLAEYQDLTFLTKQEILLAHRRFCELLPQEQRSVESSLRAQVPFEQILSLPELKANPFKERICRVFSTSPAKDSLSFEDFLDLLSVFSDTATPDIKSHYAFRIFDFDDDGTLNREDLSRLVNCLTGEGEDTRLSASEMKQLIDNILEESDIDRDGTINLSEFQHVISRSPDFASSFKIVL

The target in the experiment is Calcium and integrin-binding protein 1 (Homo sapiens) (UniProt Q99828). Description: Primary qHTS for Identification of Calcium Integrin Binding Protein 1 (CIB1) Competitor (AID 1508620).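 Note: GST tagged CIB1 binding a fluorescein labelled alphaIIb integrin peptide tracer; top concentration of the series differs between compounds.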 The settings on record: CIB1-GST / FITC-alphaIIb peptide fluorescence polarization; series mostly up to 114 µM. In a few lines:
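CIB1-GST (1 uM final) and compound incubated 15 min at room temperature before adding FITC-alphaIIb peptide tracer (100 nM final). Competition for binding read by fluorescence polarization (ex 480, em 540) after another 15 min at room temperature.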
Consider `COc1cc(NS(=O)(=O)c2ccc(C)cc2)c2ncccc2c1`, for which the Potency result was “inactive”.

Turning to `COc1cccc(Nc2nn3c(=O)c4ccccc4nc3s2)c1`, the Potency result is “inactive”.

As to `COc1ccc(Cl)cc1S(=O)(=O)N1CCN(S(=O)(=O)c2ccc3c(c2)OCCO3)CC1`, the Potency entry was “inactive”.

Regarding `NC(=O)C1CCN(c2nc(-c3ccc(N4CCCCC4)nc3)cs2)CC1`, the Potency result is “inactive”.

Take `CS(=O)(=O)c1ccc(-c2csc(N3CCC(C(N)=O)CC3)n2)cc1`: the Potency result was “inactive”.

As to `COc1ccc(C2Nc3ccccc3C(=O)N2Cc2ccccc2Cl)cc1COc1ccc(NC(C)=O)cc1` (centres undefined), the Potency result was “inactive”.

On to `Cc1ccc(NS(=O)(=O)c2cc3c(cc2N2CCCC2)NC(=O)CC3)cc1C`, for which the Potency entry is “inactive”.

Turning to `COc1cccc(CNc2ccc(S(=O)(=O)Nc3ccc(C)nc3)cc2)c1O`, the Potency result is “inactive”.

In the case of `Cc1ccc(OCCn2c(CCNC(=O)c3ccc([N+](=O)[O-])cc3)nc3ccccc32)cc1`, the Potency entry was “inactive”.

Regarding `Cc1cccc(-n2cnc3cc(C(=O)N4CCOCC4)ccc32)c1`, the Potency entry was “inactive”.

In the case of `O=[N+]([O-])c1cc(C(F)(F)F)ccc1N1CCN(C(=S)Nc2cc(Cl)ccn2)CC1`, the Potency result was “inactive”.

For `c1nc(NCC2CCCO2)c2ccc(-c3ccc4c(c3)OCO4)cc2n1` (centres undefined), the Potency entry was “inactive”.

Turning to `COc1cc(NS(=O)(=O)c2ccc3ccccc3c2)c2ncccc2c1`, the Potency entry was “inactive”.

Turning to `COc1ccc(C2Nc3ccccc3C(=O)N2CCO)cc1COc1c(C)cc(NC(C)=O)cc1C` (centres undefined), the Potency entry was “inactive”.

Regarding `COc1cccc(-c2ccc3ncnc(NCc4cccc(C)c4)c3c2)c1`, the Potency entry is “inactive”.

For `Clc1ccc(CSc2nc3ncc(Br)cc3[nH]2)cc1`, the Potency result was “inactive”.

For the compound `Cc1cc(-c2nnc3n2CCCCC3)c(C)n1-c1cccc2ccccc12`, the Potency entry is “inactive”.

As to `N=c1c2c(ncn1-c1ccccc1)Oc1ccc3ccccc3c1C2c1ccc2c(c1)OCO2` (centres undefined), the Potency entry was “inactive”.

For `O=C1Nc2ccccc2/C1=C/c1cc(Cl)c(O)c(Cl)c1`, the Potency entry was “inactive”.

On to `NNc1ccc(NC(=O)c2cccs2)cn1`, for which the Potency result was “inactive”.

Turning to `CC(C)(C)OC(=O)NCC(=O)NNC(=O)c1cc2ccccc2[nH]1`, the Potency entry was “inactive”.

With `FC1(F)Oc2ccc(-c3ccc4ncnc(NCc5cccs5)c4c3)cc2O1`, the Potency result was “inactive”.

On to `N#Cc1ccc(-c2ccc(CNc3ccc(N4CCCCC4)cc3)o2)cc1`, for which the Potency entry is “inactive”.

In the case of `Cc1cc(-c2ccccc2)nc2c(C(=O)Nc3ccc4c(c3)CCC4)cnn12`, the Potency entry was “inactive”.

The values above are taken from PubChem BioAssay (NCATS).
